For seven compounds, outcome and AC50 results are on record in PubChem BioAssay (EPA / NIEHS).

Activity calls are given as the source filed them. Rule for the calls: active = hit-call score of the fitted dose curve at least 0.9, where 1 is the maximum; inactive = score below 0.9.

Test [1] is described as follows: ATG_CMV_CIS: Attagene CIS-FACTORIAL HepG2 Assay for human CMV (Internal Marker) (AID 2282928).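 Note: endpoint acts as a background internal control marker rather than a target.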 Conditions: HepG2 CMV promoter reporter, transcription factor profiling; actives raise or lower the signal. In short, it runs like this: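 Endogenous transcription factor activity read in HepG2 via transfected cis-promoter reporter units. After 24 h dosing, reporter mRNA measured by RT-PCR/capillary electrophoresis; gain or loss of signal fit relative to DMSO.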

Test [2] in a line: ATG_DR4_LXR_CIS: Attagene CIS-FACTORIAL HepG2 Assay for human Liver X Receptor (LXR), DR4 submotif (AID 2282929). Conditions: HepG2 Attagene DR4 cis-reporter, mRNA transcription; actives raise or lower the signal. In short, it runs like this:
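Total RNA from 24 h-treated, MRTU-transfected HepG2 cells underwent reverse transcription, PCR, fluorescent primer extension and restriction digestion before capillary electrophoresis. Both increases and decreases in reporter signal were fitted against DMSO.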

Test [3] is described as follows: ATG_AP_2_CIS: Attagene CIS-FACTORIAL HepG2 Assay for human Activator Protein 2 (AP-2) (AID 2282932). Conditions: HepG2 AP-2 cis-reporter, Attagene transcription factor profiling; actives raise or lower the signal. The essentials:
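HepG2 cells transiently transfected with cis-element reporter units and exposed for 24 h. Reporter mRNA measured by RT-PCR, FAM labelling, HpaI digestion and capillary electrophoresis. Changes in either direction fitted relative to DMSO.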

The target of test [4] is Transcription factor E2F1 (Homo sapiens) (UniProt Q01094). The test is described as follows: ATG_E2F_CIS: Attagene CIS-FACTORIAL HepG2 Assay for human E2F Transcription Factor 1 (AID 2282935). Particulars: HepG2 Attagene cis-reporter, E2F reporter RNA transcripts; actives raise or lower the signal. In short, it runs like this:
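Endogenous E2F1 activity read through cis-promoter reporter units transfected into HepG2. After 24 h compound treatment, reporter mRNA measured by RT-PCR, HpaI digestion and capillary electrophoresis. Bidirectional fit versus DMSO.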

Test [5] in a line: ATG_M_61_CIS: Attagene CIS-FACTORIAL HepG2 Assay for M61 Transcription Factor (Internal Marker) (AID 2282937). Particulars: HepG2 Attagene CIS-FACTORIAL M61 internal marker reporter; actives raise or lower the signal. The essentials: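 Transfect HepG2 with MRTUs; dose 24 h; isolate RNA; reverse-transcribe with DNase I treatment; PCR-amplify, FAM-label and cut with HpaI for 2 h at 37 C; resolve by CE. Bidirectional fitting against DMSO.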

Test [6] is described as follows: ATG_EGR_CIS: Attagene CIS-FACTORIAL HepG2 Assay for human Early Growth Response 1 (EGR1) (AID 2282938). Particulars: HepG2 Attagene CIS-FACTORIAL EGR reporter mRNA; actives raise or lower the signal. The essentials: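 After a 24 h treatment of transiently transfected HepG2 cells, total RNA was reverse-transcribed and reporter sequences PCR-amplified, labelled and run on capillary electrophoresis. Reporters sit under cis-regulatory promoters sensing endogenous factors.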

Test [7] in a line: ATG_Ets_CIS: Attagene CIS-FACTORIAL HepG2 Assay for human Erythroblast Transformation Specific (ETS) (AID 2282941). Particulars: HepG2 ETS cis-reporter transcription, actives raise or lower the signal. In short, it runs like this:
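Steps: transfect HepG2 with multiple reporter units; treat compound 24 h; isolate RNA, DNase-treat, reverse-transcribe; PCR-amplify, label with 6-FAM, digest with HpaI; separate by capillary electrophoresis. Activity fitted both directions versus DMSO.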

In test [8] the target is Hepatocyte nuclear factor 3-beta (Homo sapiens) (UniProt Q9Y261). Put plainly: ATG_FoxA2_CIS: Attagene CIS-FACTORIAL HepG2 Assay for human Forkhead box A2 (FOXA2) (AID 2282942). Particulars: HepG2 cis-reporter transcription factor activity, 24 h; actives raise or lower the signal. In short, it runs like this:
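24 h dosing of HepG2 bearing cis-reporter constructs; mRNA readout by RT-PCR/CE fluorescence; bidirectional fit, DMSO baseline.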

A short description of test [9]: ATG_FoxO_CIS: Attagene CIS-FACTORIAL HepG2 Assay for human Forkhead box O (FoxO) (AID 2282943). Conditions: HepG2 Attagene cis-reporter, FoxO element, mRNA; actives raise or lower the signal. The essentials:
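Read-out: fluorescence of 6-FAM-labelled reporter cDNA fragments resolved by capillary electrophoresis. Transiently transfected HepG2 cells were dosed for 24 h; activity fitted in both directions relative to DMSO controls.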

The nature of test [10]: ATG_GATA_CIS: Attagene CIS-FACTORIAL HepG2 Assay for human GATA Binding Protein (AID 2282944). Conditions: HepG2 GATA cis-element reporter, Attagene multiplex mRNA; actives raise or lower the signal. In short, it runs like this: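 DMSO serves as negative control and baseline for bidirectional fitting of reporter mRNA changes. HepG2 cells bearing transiently transfected cis-promoter reporters were exposed 24 h; transcripts detected via RT-PCR and capillary electrophoresis.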

A short description of test [11]: ATG_ISRE_CIS: Attagene CIS-FACTORIAL HepG2 Assay for human Interferon Regulatory Factor 1 (IRF1) binding to an Interferon-Stimulated Response Element (ISRE) (AID 2282948). Conditions: HepG2 ISRE cis-reporter (Attagene), mRNA transcription readout; actives raise or lower the signal. In short, it runs like this: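 Transfected HepG2 (multiple reporter transcription units, cis elements) dosed 24 h. RNA → oligo(dT) RT → PCR → 6-FAM primer extension → HpaI → CE. DMSO = negative control/baseline.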

Test [12] in a line: ATG_M_32_CIS: Attagene CIS-FACTORIAL HepG2 Assay for M32 Transcription Factor (Internal Marker) (AID 2282949).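 Note: background control marker of the multiplexed CIS panel rather than a real target.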 Conditions: HepG2 Attagene cis-factorial M32 reporter, mRNA; actives raise or lower the signal. In short, it runs like this: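 Fluorescent capillary electrophoresis peaks of HpaI-digested, FAM-labelled RT-PCR reporter products give the signal. Source: transiently transfected human liver HepG2 cells, 24 h after chemical dosing; bidirectional fitting against DMSO.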

Test [13] in a line: ATG_MRE_CIS: Attagene CIS-FACTORIAL HepG2 Assay for human Metal Responsive Element (MRE) (AID 2282954). Conditions: HepG2 MRE cis-reporter transcription, Attagene multiplex; actives raise or lower the signal. The essentials:
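HepG2 cells transiently transfected with cis-element-driven reporter units; mRNA measured 24 h after dosing. Reporter transcripts quantified by RT-PCR, FAM labelling, HpaI digestion and capillary electrophoresis; bidirectional fit versus DMSO.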

Test [14] deals with Paired box protein Pax-6 (Homo sapiens) (UniProt P26367). The test is described as follows: ATG_Pax6_CIS: Attagene CIS-FACTORIAL HepG2 Assay for human Paired Box 6 (PAX6) (AID 2282956). Conditions: HepG2 CIS-FACTORIAL PAX6 reporter transcription, RNA readout; actives raise or lower the signal. The essentials: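 Transient MRTU transfection of HepG2 → compound exposure 24 h → TriZol RNA, oligo(dT) RT → PCR, 6-FAM primer extension, HpaI cut → capillary electrophoresis; activity fitted both directions against DMSO.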

Test [15] is described as follows: ATG_PXRE_CIS: Attagene CIS-FACTORIAL HepG2 Assay for human Pregnane X Receptor Element (PXRE) (AID 2282957). Particulars: HepG2 Attagene CIS-FACTORIAL PXRE reporter, mRNA; actives raise or lower the signal. The essentials: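 Transiently transfected HepG2 cells were dosed and incubated for 24 h. RNA was then isolated, DNase-treated, reverse-transcribed and reporter sequences amplified. Labeled, HpaI-digested fragments were quantified by capillary electrophoresis against DMSO.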

The nature of test [16]: ATG_Sox_CIS: Attagene CIS-FACTORIAL HepG2 Assay for human SRY-box transcription factor (SOX) (AID 2282960). Conditions: HepG2 Attagene cis-factorial SOX reporter, mRNA; actives raise or lower the signal. In short, it runs like this: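 HepG2, cis reporter units, 24 h exposure. Reporter mRNA: RT-PCR → FAM labelling → HpaI → CE fluorescence. Bidirectional fit vs DMSO.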
A short description of test [17]: ATG_SREBP_CIS: Attagene CIS-FACTORIAL HepG2 Assay for human Sterol Regulatory Element Binding (SREBP) (AID 2282962). Conditions: HepG2 Attagene cis-factorial SREBP reporter, mRNA; actives raise or lower the signal. The essentials:
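Transfected HepG2 (cis-regulated reporter library, endogenous TFs) → compound 24 h → total RNA → oligo(dT) RT → reporter-specific PCR → FAM primer extension, HpaI cut → CE fluorescence. Fit bidirectional vs DMSO.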

Test [18] in a line: ATG_TCF_b_cat_CIS: Attagene CIS-FACTORIAL HepG2 Assay for human T-Cell-Factor with beta-catenin (TCF/b-cat) (AID 2282965). Particulars: HepG2 TCF/beta-catenin cis-reporter transcription, actives raise or lower the signal. The essentials: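 HepG2, transient MRTU transfection, cis-element-driven reporters (endogenous TFs). 24 h compound exposure. Readout: reporter mRNA by RT-PCR + 6-FAM primer extension, HpaI digest, capillary electrophoresis. Gain/loss fit vs DMSO baseline.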

Test [19] can be described thus: ATG_TAL_CIS: Attagene CIS-FACTORIAL HepG2 Assay for human TAL Basal Promoter (AID 2282966).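 Note: background control endpoint measuring basal TAL promoter reporter mRNA not a specific factor.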 Particulars: HepG2 Attagene cis-factorial TAL promoter reporter; actives raise or lower the signal. The essentials:
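Readout: reporter mRNA, fluorescence by CE. System: HepG2, transient multi-reporter transfection, endogenous TF activity. Exposure: 24 h. Analysis: bidirectional, DMSO-normalized; background control.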

The nature of test [20]: ATG_TGFb_CIS: Attagene CIS-FACTORIAL HepG2 Assay for human Transforming Growth Factor (TGF) (AID 2282967). Conditions: HepG2 Attagene CIS TGFb reporter, mRNA transcription; actives raise or lower the signal. The essentials:
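Transcript-level reporter readout: HepG2 transfectants, 24 h exposure, RNA to cDNA, reporter-specific PCR, fluorescent primer extension, capillary sizing against ROX standards. Gain- or loss-of-signal relative to DMSO.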

Transcription factor E2F1 (Homo sapiens), sequence (Q01094 whole entry, looked up): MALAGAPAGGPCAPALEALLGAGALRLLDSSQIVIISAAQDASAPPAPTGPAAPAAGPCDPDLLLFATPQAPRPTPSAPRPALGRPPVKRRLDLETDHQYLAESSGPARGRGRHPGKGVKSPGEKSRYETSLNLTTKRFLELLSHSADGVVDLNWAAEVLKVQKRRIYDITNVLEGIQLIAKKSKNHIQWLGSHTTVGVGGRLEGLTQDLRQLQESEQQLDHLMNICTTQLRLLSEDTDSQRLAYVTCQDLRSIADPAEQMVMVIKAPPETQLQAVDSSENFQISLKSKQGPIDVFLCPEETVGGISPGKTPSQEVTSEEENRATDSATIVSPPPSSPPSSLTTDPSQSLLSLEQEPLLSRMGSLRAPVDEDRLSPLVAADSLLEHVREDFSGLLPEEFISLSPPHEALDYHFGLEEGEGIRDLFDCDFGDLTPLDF
Paired box protein Pax-6 (Homo sapiens), sequence (P26367 whole entry, looked up): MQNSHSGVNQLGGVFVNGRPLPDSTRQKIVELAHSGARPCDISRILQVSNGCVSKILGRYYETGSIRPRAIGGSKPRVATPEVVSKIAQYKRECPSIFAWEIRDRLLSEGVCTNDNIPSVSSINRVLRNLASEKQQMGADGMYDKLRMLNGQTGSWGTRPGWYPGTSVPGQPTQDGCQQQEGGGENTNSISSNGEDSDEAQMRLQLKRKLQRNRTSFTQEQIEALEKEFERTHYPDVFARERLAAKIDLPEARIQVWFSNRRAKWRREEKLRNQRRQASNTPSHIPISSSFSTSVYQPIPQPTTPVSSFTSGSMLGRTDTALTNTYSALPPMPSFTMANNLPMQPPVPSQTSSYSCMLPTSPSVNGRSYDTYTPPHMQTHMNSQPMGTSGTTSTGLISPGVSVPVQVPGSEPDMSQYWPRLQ
Hepatocyte nuclear factor 3-beta (Homo sapiens), sequence (Q9Y261 whole entry, looked up): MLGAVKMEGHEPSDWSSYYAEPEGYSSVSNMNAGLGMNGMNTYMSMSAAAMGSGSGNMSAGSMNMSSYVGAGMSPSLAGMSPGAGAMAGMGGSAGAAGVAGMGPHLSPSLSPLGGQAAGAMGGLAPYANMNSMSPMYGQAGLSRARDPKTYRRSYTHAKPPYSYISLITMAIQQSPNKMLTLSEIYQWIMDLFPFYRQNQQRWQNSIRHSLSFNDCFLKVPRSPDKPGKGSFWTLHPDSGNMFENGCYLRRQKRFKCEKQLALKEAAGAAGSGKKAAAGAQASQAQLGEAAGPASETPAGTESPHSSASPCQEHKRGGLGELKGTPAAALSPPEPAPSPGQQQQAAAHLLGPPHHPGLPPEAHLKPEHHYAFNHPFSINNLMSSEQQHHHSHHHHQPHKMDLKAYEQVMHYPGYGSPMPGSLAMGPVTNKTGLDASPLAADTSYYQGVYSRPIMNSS

In the case of `NNc1ccccc1`, the result in [1], in test [2], in test [3], in test [4], in test [5] and in [6] was inactive. Also, the compound was called inactive in test [7], in [8], in test [9], in [10], in test [11] and in test [12]. For the same compound, the call in test [13], in [14], in [16], in test [17], in [18] and in test [19] was inactive. Also, the call in test [20] was inactive. The AC50 in test [15] was 38.9 µM (active).

For `C=CCc1ccc(OC(=O)Cc2ccccc2)c(OC)c1`, the outcome in test [1], in test [2], in test [3], in test [4], in [5] and in test [6] was inactive. Further, the outcome in test [7], in test [8], in test [9], in test [10], in test [11] and in [12] was inactive. Further, the compound was classed as inactive in test [13], in [14], in test [16], in test [17], in test [18] and in [19]. Besides, in [20], the compound was called inactive. In addition, in [15], the AC50 was 8.28 µM (active).

For `[N-]=[N+]=CC(=O)OC[C@H](N)C(=O)O`, the compound was classed as inactive in test [1], in [2], in test [3], in test [4], in test [5] and in test [6]. Also, the call in test [7], in test [8], in test [9], in test [10], in test [11] and in test [12] was inactive. Also, the call in [13], in test [14], in test [16], in test [17], in [18] and in test [19] was inactive. The outcome in [20] was inactive. The concentration at half-maximal activity (AC50) in [15] was 26 µM (active).

Turning to `CC(C)(Cl)Cl`, the call in test [1], in [2], in test [3], in test [4], in test [5] and in [6] was inactive. The call in [7], in test [8], in test [9], in [10], in test [11] and in [12] was inactive. Further, the call in test [13], in test [14], in [15], in test [16], in test [17] and in test [18] was inactive. Besides, the compound was classed as inactive in [19] and in test [20].

For the compound `CC(O)CN(CC(C)O)CC(C)O` (stereo not given), the outcome in test [1], in [2], in [3], in [4], in test [5] and in test [6] was inactive. For the same compound, the compound was classed as inactive in [7], in [8], in [9], in test [10], in test [11] and in test [12]. For the same compound, the call in [13], in [14], in test [15], in [16], in [17] and in [18] was inactive. Also, the compound was called inactive in [19] and in test [20].

As to `S=c1[nH]c2ccccc2[nH]1`, the outcome in test [1], in [2], in test [3], in [4], in test [5] and in test [6] was inactive. The compound was classed as inactive in [7], in test [8], in test [9], in [10], in [11] and in test [12]. Moreover, the compound was classed as inactive in test [13], in test [14], in test [15], in test [16], in [17] and in test [18]. For the same compound, the compound was classed as inactive in test [19] and in test [20].

For `CCC(=O)c1ccc(Cl)cc1`, the compound was classed as inactive in [1], in test [2], in test [3], in [4], in test [5] and in test [6]. The result in test [7], in test [8], in test [9], in test [10], in test [11] and in [12] was inactive. In addition, the compound was classed as inactive in [13], in test [14], in [15], in test [16], in test [17] and in test [18]. For the same compound, the compound was classed as inactive in test [19] and in [20].
